# A selection: hits, their analogues and other compounds. The true share with any hit is near 1.2%.
# HttQ103 aggreg – inhibitors of mutant huntingtin aggregate formation in PC12 cells; 220,000 tested, 1.1% active; AID 1688; Potency, µM (series often up to 46.1 µM), for the others: top-dose activity change, negative = inhibition, most hits filed as inhibitors; PC12 HttQ103-GFP aggregates, Acumen cytometry, 40 h; note: potency is the fitted concentration of half-maximal effect; % is set by controls: 0 for no effect and ±100 for the full control effect; nearly all actives have a fitted effect of over 60% in size
#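 Compounds (qHTS titration) were added to PC12 cells expressing an ecdysone-driven HTT exon 1 Q103–GFP fusion after induction with 100 nM tebufenozide. Aggregate formation was measured as GFP objects in cell lysates.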
# aGal spleen mod – inhibitors or activators of human alpha-galactosidase in spleen homogenate; human spleen homogenate, 4MU-alpha-Gal fluorescence, 40 min; Potency, µM (titrated, usually from 80 µM), for the others: top-dose activity change, negative = inhibition, usual class: inhibitors; 240,000 tested, 0.008% active; AID 2107;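 note: potency is the fitted concentration of half-maximal effect; 0% = enzyme with vehicle and -100% = no enzyme basal signal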
#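 Inhibition or activation of alpha-galactosidase in human spleen homogenate is scored by 4-MU fluorescence after 40 min at 37C, pH 5.0, with 1 mM substrate. AC50s come from concentration-response fitted to the Hill equation.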
# ERK EGF block – EGF-driven ERK pathway inhibition; HEK293-V1b, EGF-stimulated phospho-ERK AlphaScreen; Potency, µM (highest dose often 11.5 µM), inactives show at the highest dose activity change, negative = inhibition, actives largely listed as inhibitors; 130,000 tested, 0.41% active; AID 1454;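 note: potency is the fitted concentration of half-maximal effect; plate controls were stimulated vehicle wells for no effect and unstimulated vehicle basal for full effect; nearly all actives have a fitted effect of over 55% in size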
#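 Readout: AlphaScreen signal for phosphorylated ERK in lysed HEK293 cells stably expressing V1b. Stimulus 25 nM EGF, 5 min, following 30 min compound exposure. Data scaled to DMSO basal and full EGF activation.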
# GLA inh pH 4.5 – alpha-galactosidase A (human) inhibition, pH 4.5; 230,000 tested, under 10 active; P06280; activity change, negative = inhibition, % at 105 µM; purified enzyme, 4-MU-alpha-Gal fluorescence, pH 4.5;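 note: 0% = full activity with enzyme and -100% = basal without enzyme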
# Target sequence (P06280 whole entry, looked up): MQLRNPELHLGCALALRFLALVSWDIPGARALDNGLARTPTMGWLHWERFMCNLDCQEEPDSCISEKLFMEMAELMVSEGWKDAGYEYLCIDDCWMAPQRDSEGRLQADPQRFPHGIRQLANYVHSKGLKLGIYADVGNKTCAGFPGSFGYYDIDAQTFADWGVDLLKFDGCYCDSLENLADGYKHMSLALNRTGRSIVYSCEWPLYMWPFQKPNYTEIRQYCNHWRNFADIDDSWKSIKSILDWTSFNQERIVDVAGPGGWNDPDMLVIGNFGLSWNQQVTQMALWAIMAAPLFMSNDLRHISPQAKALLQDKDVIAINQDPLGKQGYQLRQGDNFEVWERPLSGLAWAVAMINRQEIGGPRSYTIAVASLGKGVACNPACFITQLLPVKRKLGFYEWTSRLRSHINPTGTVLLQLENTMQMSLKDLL
# HTT cytoprotect – Huntington cell model cytoprotection by ATP luminescence | PC12 HTT-Q103 induced, cytoprotection, ATP luminescence, 40 h | Potency, µM (series often up to 56.4 µM), for inactives: cytoprotection (ATP increase), usual class: activators | 230,000 tested, 0.14% active; note: potency is the fitted concentration of half-maximal effect; % of control where 0% means no effect; nearly all actives have a fitted effect of over 45% in size
#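 Compounds were screened for protection of PC12 cells against cell death after tebufenozide induction (100 nM final) of mutant Huntingtin exon 1 (Q103) fused to GFP.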
# The depositor's hits bear a star; ? = inconclusive; · = not tested or not shown; [ ] = dose if it differs, or a comment. Calls come from the whole dose curve; as a rule, active = well fitted curve in the direction sought with a large enough effect; inconclusive = small, poorly fitted or top-dose-only effect, or another doubt; inactive = no such curve, though single readings can be large; an effect the other way counts as inactive or inconclusive.
SMILES,HttQ103 aggreg,aGal spleen mod,ERK EGF block,GLA inh pH 4.5,HTT cytoprotect
O=c1ccn(C2OC(COP(=O)(O)OC3C(CO)OC(n4ccc(=O)[nH]c4=O)C3O)C(O)C2O)c(=O)[nH]1 (centres undefined),10.2%,·,·,·,26.3%
NC(N)=NCCN1CCCCCCC1,-7.2%[20.6 µM],6.5%,2.1%,4.0,25.4%
Cc1ccccc1Oc1nnc(-c2cccs2)c2ccccc12,3.55µM*,1.6%,·,0.7,11.8%[10 µM]
CCCCCCCCCCCCCC[n+]1ccc(C)cc1,22.4µM*,·,·,·,-97.4%
Cc1cccc(CN2CC34C=CC(CC3S2(=O)=O)O4)c1 (centres undefined),·,-3.9%,·,·,·
CCOc1ccc(/C=C2/SC(=O)NC2=S)cc1,-20.7%,7.3%,?,-24.1,-21.2%[10 µM]
CC1CCCCC1NC(=O)CCCn1c(=S)[nH]c2ccccc2c1=O (centres undefined),-3.4%,-3.5%,4.5%,-5.3,-20.6%
CCCCN(CC)c1nc(C)nc2c1c(C)c(C)n2-c1c(C)cc(C)cc1C,·,4.8%,·,·,·
FC(F)(F)c1cnc(NNC(=S)Nc2ccccc2Cl)c(Cl)c1,22.4µM*,-0.2%,·,-12.6,27.4%[10 µM]
CNc1nc(-c2ccoc2)nc2ccccc12,·,1.7%,·,·,2.8%
COc1ccc(N2CCC(CNC(=S)Nc3cc(C)ccc3C)C2)cc1 (centres undefined),-22.7%[9.22 µM],2.0%,14.1µM*,4.9,33.2%[10 µM]
CC(C)[C@H]1c2ccc(F)cc2CC[C@@]1(CCN(C)CCCc1nc2ccccc2[nH]1)OC(=O)C1CC1,·,7.0%,·,-14.9,-355.3%
O=C1/C(=N\S(=O)(=O)c2cccs2)C([n+]2ccccc2)=C([O-])c2ccccc21,-38.6%[9.22 µM],6.1%,7.7%[57.5 µM],-3.9,2.2%[10 µM]
COc1ccc(NC(=O)N2CC[C@@]3(CCCN(C(=O)c4ccncc4)C3)C2)cc1,·,-12.9%,-9.1%,·,2.24µM*
CC(=O)N(C1=C(N2CCOCC2)C(=O)c2ccccc2C1=O)c1ccc(C(=O)O)cc1,9.1%[9.22 µM],-1.7%,-17.4%[57.5 µM],-16.6,0.2%[10 µM]
Cc1ccc(Cl)cc1NC1=C/C(=N\S(=O)(=O)c2cccs2)c2ccccc2C1=O,1.58µM*,8.1%,·,-11.7,-95.8%[10 µM]
O=C(COc1ncnc2ccc(Br)cc12)NCc1ccco1,-35.4%[9.22 µM],5.4%,-2.5%[57.5 µM],5.9,3.4%[10 µM]
COc1ccc(C(=O)OCC(=O)Nc2ccc(Cl)c(C(F)(F)F)c2)c(OC)c1OC,-0.1%,4.3%,-1.8%,-18.6,9.3%[10 µM]
O=C(c1ccc(S(=O)(=O)c2cccc(Cl)c2)c([N+](=O)[O-])c1)N1CCN(c2ccccn2)CC1,11.2µM*,0.6%,?,-2.6,-205.2%
NNc1ccc2c(C(F)(F)F)cc(C(F)(F)F)nc2n1,19.6%,-1.6%,-11.2%,-2.6,·
Cn1c(=O)c(NCCc2ccccc2)c2c3c(cccc31)C(=O)c1ccccc1-2,10µM*,4.5%,·,-5.6,-19.4%
CN1CCN(S(=O)(=O)c2cccc(C(=O)N(c3ccccn3)C3CCCCC3)c2)CC1,-2.9%,20.1%,·,-2.7,2.9%
C1CSC2(N1)C1CC3CC(C1)CC2C3 (centres undefined),·,9.3%,·,0.8,1.58µM*
COc1ccc(N2CCN(C(=S)Nc3cc(C)ccc3C)CC2)cc1,-5.8%,1.1%,·,-0.9,-2.1%
OC[C@H]1OC(O)(CN2CCOCC2)[C@H](O)[C@@H]1O (some centres undefined),·,-5.9%,·,·,·
SMILES,HttQ103 aggreg,aGal spleen mod,ERK EGF block,GLA inh pH 4.5,HTT cytoprotect
Cc1ccc(-c2c(C#N)c(N)n3c(nc4ccccc43)c2C#N)cc1,10µM*,-7.6%,·,-8.6,-7.4%[10 µM]
FC(F)(F)c1cccc(N2CCN(C(=S)NC3CCCCC3)CC2)c1,22.4µM*,-5.4%,-4.4%,-7.6,-1.7%[10 µM]
O=C(O)[C@H]1O[C@@H](Oc2ccc3ccc(=O)oc3c2)[C@H](O)[C@@H](O)[C@@H]1O,·,-5.5%,·,·,·
CCOc1ccc(N=C2NC(=O)S/C2=C\c2ccc(N(C)C)cc2)cc1,22.4µM*,3.5%,·,-7.0,-88.3%
COc1cc(/C=C/c2cc(C(=O)O)c3ccccc3n2)cc(OC)c1O,7.0%,-11.6%,31.6µM*,-0.5,-2.5%[10 µM]
CCOC(=O)Cc1c(C)nc2c(-c3cccc(Br)c3)c[nH]n2c1=O,11.2µM*,-4.7%,·,-6.2,-26.3%
CCc1ccc2c(c1)C1(NN=C(c3ccc(C)cc3)S1)C(=O)N2 (centres undefined),22.4µM*,9.4%,2.5%,-9.2,14.9%[10 µM]
CC(=O)Oc1c(C)cc(Cl)cc1C(=O)Nc1ccc([N+](=O)[O-])cc1Cl,0.251µM*,0.6%,-21.7%,3.4,-58.5%[10 µM]
COc1ccc(NC(=O)N2CCCC3(CCN(C(=O)c4ccc(OC)cc4)CC3)C2)cc1,·,4.9%,-3.6%,·,-15.8%
Nc1nc(N)nc(CCCCc2nc(N)nc(N)n2)n1,·,·,·,·,-17.0%[10 µM]
C[C@]12CCC(=O)C=C1CCC1C3CC[C@](O)(C(=O)CO)[C@@]3(C)CC3OC312 (some centres undefined),·,2.7%,?,-1.3,-37.6%
Oc1ccc2ccccc2c1N=Nc1ccccn1,?,1.3%,·,-4.1,-76.3%
CCOC(=O)/C(C#N)=C1\Nc2ccccc2N=C1N(CC(C)C)CC(C)C,?,5.3%,·,-8.3,9.4%
CCN1/C(=N\N)c2cccc3cccc1c23,17.9%,-6.0%,12.6µM*,-0.8,-1.3%[10 µM]
N#CC1=C(SCC(=O)c2ccccc2)NC2=C(C(=O)CCC2)C1c1ccco1 (centres undefined),11.2µM*,6.1%,·,-4.8,-111.4%
N=c1n(CCN2CCCCC2)c2ccccc2n1CC(=O)c1ccc(Cl)c(Cl)c1,24.6%[9.22 µM],-4.1%,28.2µM*,-16.8,15.4%[10 µM]
NC(=O)C1CCCN1C(=O)C(Cc1cnc[nH]1)NC(=O)C1CCC(=O)N1 (centres undefined),·,3.1%,·,·,·
COc1ccc(CCN2C(=S)NC3CC2(C)Oc2ccc([N+](=O)[O-])cc23)cc1OC (centres undefined),10µM*,1.0%,·,4.0,-81.4%
CCCCCC[C@@H]([C@H](C)O)n1cnc2c(N)ncnc21,·,·,·,·,-24.5%[1.9 µM]
CC(=O)/C(=N/Nc1ccccc1[N+](=O)[O-])N1CCCc2ccccc21,11.2µM*,-6.7%,12.6µM*,-4.1,·
Cn1c(=O)cc2c3c(c(N4CCCCC4)ccc31)C(=O)c1ccccc1-2,5.5%[9.22 µM],3.8%,22.4µM*,-3.7,-11.6%[10 µM]
NC(=O)COC(=O)CCSc1ccc(Cl)cc1,?,-4.0%,1.8%,6.3,14.1µM*

# Screening data from PubChem.
